Experimental findings from ChEMBL document CHEMBL4513216, “Probing the Open Global Health Chemical Diversity Library for Multistage-Active Starting Points for Next-Generation Antimalarials” (ACS Infect Dis, 2020) are described below.

The campaign covered roughly 69,000 compounds. About 8,600 (12%) showed an effect of 50% or more. The sample as a whole holds a higher share of strong results than the screen did.

The test system of the test is Plasmodium berghei. Description: Screen against P. berghei liver stage (PbLuc), transformed with Luciferase, at 10uM. The following applies: tested at 10 uM. The test is classed as functional, HepG2.
Take `CO[C@@H]1CCC[C@@H](N(C)C(=O)c2cc(F)ccc2F)[C@H]1O`: the INHIBITION is on record as -10.4%. As for `CCCc1nc(CN2CCCC2c2cnn(C)c2)cs1` (configuration not stated), the INHIBITION was -32%. Next, `CC(C)NC(=O)C[C@@H]1CCNC[C@@H]1Cc1cc(-c2ccccc2)on1`: 59.8%; `CCN(CC)C(=O)c1ccc(Cl)c(NC(=O)c2csnn2)c1`: 28.5%.

As to `O=C(N[C@@H]1CN(CCc2ccc(F)cc2)C[C@H]1O)c1cscn1`, the INHIBITION amounted to 54.5%. With `Cc1nc(-c2ccccc2)n(CC(=O)NC2CCCC2)n1`, the INHIBITION amounted to 7.27%. Next, `CC(C)c1nc(C2CCCN2CC(=O)Nc2cccnc2)no1` (configuration not stated): -17.6%; `c1csc(-c2noc(C3CNC3)n2)c1`: 58.1%; `O=C(NCCc1ccc(Cl)s1)NCc1nnc2n1CCC2`: 53.8%. Next, `N#Cc1cccnc1N[C@@H]1c2ccccc2C[C@@H]1O`: 22.9%; `Cc1cc(NCCC(=O)NC2CCS(=O)(=O)C2)nc(-c2ccncc2)n1` (configuration not stated): 15.7%. Next, `O=C(c1cccnc1)N1C[C@H]2CC[C@@H](C1)N(Cc1cccc(Cl)c1F)C2`: -48.4%.

On to `O=C(c1ccccn1)N1C[C@H]2CC[C@@H](C1)N(C(=O)CCN1CCCC1)C2`, for which the INHIBITION was found to be 50.3%. With `CC(C)N1CCC2(CC1)C(=O)N(c1cccnc1)c1ccc(F)cc12`, the INHIBITION came to 28.2%. As to `Cc1cccc(CN2C[C@@H]3[C@@H](C(=O)NCC(C)C)CCS(=O)(=O)[C@@H]3C2)c1`, the INHIBITION amounted to -41.9%. Under `CC(C)CC(=O)N1CC[C@H]2N(C)CC[C@@]2(C(=O)Nc2ccccc2)CC1` stands 42.5%; under `CS(=O)(=O)N1CCC2(CC1)CN(CC1CCOC1)c1ccccc12` (configuration not stated), 39.4%; under `CC(NCc1ccnc(OC2CCC2)c1)c1cnn(C)c1` (configuration not stated), -4.92%. In the case of `CSCC(C)(O)CNC(=O)c1ccc(Br)cc1F` (configuration not stated), the INHIBITION amounted to -59.2%. Next, `COc1cccc(-c2cnc(C3CCNCC3)cn2)c1`: -28.6%; `COc1ccc(CNc2cccnc2-n2cccn2)cc1OC`: 23.9%; `Cc1nc(CCC(N)=O)cc(C2CCNCC2)n1`: -10.8%. As for `CCn1c(CN(C)C)nnc1C1CCN(Cc2cccc(F)c2F)CC1`, the INHIBITION amounted to 25%. Under `O=C(NCC1CCCN(Cc2cccc3nonc23)C1)c1ccc[nH]1` (configuration not stated) stands 70.3%. Next, `CC(=O)N1CCN(CCNS(=O)(=O)c2c(F)cccc2F)CC1`: 31.6%; `COc1cc(NC(=O)c2ccc(C)cc2C)c(C(=O)N(C)C)cc1OC`: -7.36%; `Cn1cc(NC(=O)c2cccc(C(F)(F)F)c2)c(=O)n(C)c1=O`: 15%. Next, `CCN(CCN(C)C)c1nc(CCN)nc2sc(C)c(C)c12`: 71%. `c1cnn([C@@H]2CN(Cc3nccs3)[C@@H]3CCCO[C@@H]32)c1`: the INHIBITION is 63.5%. Next, `CC1CN(Cc2ccccn2)CCN1c1ccc2nncn2n1` (configuration not stated): 31.9%; `c1cnc(N2CC3(CCN(CC4CCOC4)CC3)c3ccccc32)nc1` (configuration not stated): 18.7%; `Cc1ccc(N2C[C@H]3CCC[C@@H](CN(C)C)[C@H]3C2)nn1`: -10.5%.

As to `CC(NC(=O)c1ccc(C#N)cn1)C1(N2CCOCC2)CCCC1` (configuration not stated), the INHIBITION is 37.1%. Turning to `CCCSc1nn(CCN(C)C)c2nc3sc(C)c(CC)c3c(=O)n12`, the INHIBITION was 88.1%. Consider `CCn1nc(C)c(CCNC(=O)C2CCCN(CC(N)=O)C2)c1C` (configuration not stated), for which the INHIBITION was 18.8%. Next, `COCCC1CCN(CC(C)n2cnc3ccccc32)CC1` (configuration not stated): -3.47%; `CCCn1ncc(CN(Cc2cccnc2)Cc2cccs2)c1C`: -4.87%; `COC(=O)CCN1CCCC1c1cccc2c1OCCO2` (configuration not stated): 15.9%.

Take `Cc1ccc(C(=O)N2CCC3(CC2)COC(COc2ccccn2)C3)o1` (configuration not stated): the INHIBITION is given as -9.1%. Next, `COCC(=O)N1CCC(c2cc(N(C)C)cc(C)n2)CC1`: 44.3%; `CS(=O)(=O)N1CCN(C(=O)C2CSCCC(=O)N2)CC1` (configuration not stated): 60%. Under `Cc1cccc(CN2C[C@H]3CC[C@@H](C2)N(Cc2c(C)noc2C)C3=O)n1` stands -84%; under `CC(C)c1nnc2ccc(N3CCC(C(=O)Nc4nccs4)CC3)nn12`, 79.8%; under `CN1CC(C(=O)NC2(c3ccc(Cl)cc3)CCOCC2)CC1=O` (configuration not stated), 8.31%. For `COCc1nc(N(C)C)ncc1C(=O)Nc1cc(C)cc(C)c1`, the INHIBITION was 35%.

With `COc1nn(C)cc1C(=O)N1CCC(c2nnc(C(C)C)o2)CC1`, the INHIBITION is recorded as 37.5%.

With `COC(=O)C(NC(=O)CCc1ccco1)c1cc(F)ccc1F` (configuration not stated), the INHIBITION is on record as -4.16%. Next, `CN(C)c1cc(CNC(=O)Nc2nnc(C3CC3)s2)ccn1`: -27.8%. Next, `CCc1nnc2n1CC(CNc1cnc3ccccc3n1)CC2` (configuration not stated): 27.6%; `CS(=O)(=O)N1CCC2(CC1)CN(CC1CC1)CC21CCNC1=O` (configuration not stated): 3.81%; `Cc1cc(C)n(CC2CN(Cc3cccc(C#N)c3)CCO2)n1` (configuration not stated): -8.11%.

As to `Cc1c[nH]c(C2CCCN2C(=O)CCc2c(C)n[nH]c2C)n1` (configuration not stated), the INHIBITION stood at -0.13%.

For `Cc1nc(CO[C@@H]2CN(Cc3nccs3)[C@@H]3COC[C@@H]32)cs1`, the INHIBITION came to -56.3%. In the case of `CCCN1Cc2cc(Br)ccc2OCC1=O`, the INHIBITION is on record as 68%. Next, `COCCn1nc(C(=O)N(C)Cc2cccnc2)ccc1=O`: 6.72%; `COc1nsc2nc(C3CCCN3C(C)=O)ccc12` (configuration not stated): 26.12%; `CCc1nc(C2CCCN2CC(=O)Nc2cc(C)no2)no1` (configuration not stated): -14.7%.

For the molecule `CCN(CC)S(=O)(=O)CC(=O)N1CCc2ccc(F)cc21`, the INHIBITION turned out to be 67.4%. `CCN(Cc1cccc2c1OCCO2)C(=O)NC(C)(C)C`: the INHIBITION was found to be 51.1%. As to `CC(=O)NCc1nnn2c1CN(c1ncc(C)cn1)CCC2`, the INHIBITION worked out at 21.3%. As for `O=C(Cn1cnc2sccc2c1=O)NCCCc1nnc2ccccn12`, the INHIBITION was 28.3%. Next, `Cc1cccc(NC(=O)N2CCCn3cnc(CN(C)C(C)C)c3C2)c1`: -6.3%. Consider `Cc1ccccc1OCC1CCCN(c2cc(N)nc(N)n2)C1` (configuration not stated), for which the INHIBITION is recorded as 73.8%. Under `c1cc(C2CCN(C3CCCCC3)C2)n[nH]1` (configuration not stated) stands 18.535%; under `c1ccc(CN2Cc3nccn3CC(Cn3cncn3)C2)nc1` (configuration not stated), -37.9%; under `CC(C)c1noc(CN(C)C(c2ccc(F)cc2)c2cccnc2)n1` (configuration not stated), 38.6%. On to `N#Cc1cccc(CN2CC[C@@H]3CN(c4ncccn4)CCO[C@@H]3C2)c1`, for which the INHIBITION stood at 56.4%. Consider `Cc1cccc(N2CC3(CCN(S(=O)(=O)c4cccs4)C3)CC2=O)c1` (configuration not stated), for which the INHIBITION is listed as -4.82%. Turning to `COc1ccc(Cl)cc1C(C(=O)O)N(C)Cc1ccon1` (configuration not stated), the INHIBITION came out at -73.6%. For `c1ccc(CO[C@@H]2CO[C@@]3(CCN(Cc4ccccn4)C3)C2)nc1`, the INHIBITION is listed as 1.58%. Under `CN(C)C(=O)N1CCC2(CC1)CCN(Cc1ccccn1)C2=O` stands 20.5%; under `CC(C)c1nnc(NC(=O)NC2CCN(Cc3ccccc3)C2)s1` (configuration not stated), -15.05%; under `CCn1cnnc1CNC(=O)c1cc(Cl)ccc1F`, 56.4%.

As to `CC(C)c1nccn1C(C)C(=O)N1CCN(c2cnccn2)CC1` (configuration not stated), the INHIBITION came out at -6.28%. Next, `N#Cc1ccc(F)c(CNc2ccc(F)cc2OCCO)c1`: 10.9%; `O=C(C1CCCCO1)N1CCc2ncnc(NCCO)c2CC1` (configuration not stated): 25.8%; `c1cc(CNCC2CNc3ccnn3C2)cc(OC2CCCC2)n1` (configuration not stated): 60.7%. Next, `O=C(c1ccc(=O)[nH]n1)N1CCc2ccccc21`: 38.8%; `Cn1c(Cn2ncc(N3CCCCC3)cc2=O)nc2ccccc21`: 40.3%; `C=C(C)COc1ccccc1CNC(CC)c1ccnn1C` (configuration not stated): 36.7%. In the case of `Cc1csc2c(C3CCN(C(=O)Cn4cncn4)CC3)nc(C)n12`, the INHIBITION stood at 32.3%.

Take `CN(C)c1cc(C2CCCN(Cc3cnn(C)c3)C2)ccn1` (configuration not stated): the INHIBITION is 3.85%. Under `O=C(c1cccc(-n2cccn2)c1)N1CCCOC(Cn2cccn2)C1` (configuration not stated) stands 0.891%; under `CN(CCc1ccncc1)C(=O)c1sccc1OC(F)F`, -2.97%; under `CCN(CC)S(=O)(=O)c1cccc(C(=O)N(C)Cc2ccsc2)c1`, -61.4%. Next, `CCc1ccc(C(=O)N2CCC3(CCC(=O)N(CCN(C)C)C3)CC2)[nH]1`: 70.4%; `CCOC(=O)c1sc2ccsc2c1CN`: 0.938%. Next, `O=C(NCCN1CCCC1)Nc1cc(C(=O)N2CCOCC2)ccc1Cl`: 67.5%; `c1cnc(NCc2cncc3c2CCN(CC2CC2)C3)nc1`: 48.4%.

With `COc1ccc(N2CCN(C(=O)c3cc(=O)c(OC)c[nH]3)CC2)cc1`, the INHIBITION was -13.8%.

For the molecule `O=C(NCC1(O)CCC1)c1c(O)cc(Cl)cc1Cl`, the INHIBITION is recorded as 31%. Next, `CCCc1nc(CN2CCOC(Cn3cccn3)C2)no1` (configuration not stated): -43.5%. Next, `CC(C)NC(=O)N1CCC2(CC(=O)N(c3cccc(C#N)c3)C2)C1` (configuration not stated): 66.5%.

On to `OCC1(Cc2ccc(Cl)cc2)CCN(Cc2cccnc2)CC1`, for which the INHIBITION was determined as 92%.

Regarding `CN(C)C[C@H]1OC[C@@H]2CCN(C(=O)c3cccn3C)C[C@@H]21`, the INHIBITION is 4.2%. On to `OCCN1CCN(Cc2cnc3c(-c4ccccc4)cnn3c2)CC1`, for which the INHIBITION is reported as 44.8%. Take `CC(C)Cc1noc(CN(C)c2ncccn2)n1`: the INHIBITION stood at -33.3%. As to `CCn1ccc(CN(C)C(=O)CSc2nnc(N)s2)n1`, the INHIBITION worked out at 22.6%. With `CCN1CCN(c2ccc(C(=O)NCCOC)cc2F)CC1`, the INHIBITION was 76.7%. Consider `Cc1noc(C(C)N2CCN(Cc3ccco3)CC2)n1` (configuration not stated), for which the INHIBITION worked out at 34.7%.

Take `CCn1cc(C(=O)N2CCCC(c3[nH]ncc3S(C)(=O)=O)C2)cn1` (configuration not stated): the INHIBITION is given as 16.9%. Under `Cc1cccc(C(=O)N2C[C@@H](C)[C@@]3(CCN(c4ccsc4)C3=O)C2)n1` stands 19.4%; under `Cc1cc(C)c(C(=O)N2CCC3(CCCNC3)C2)cc1C` (configuration not stated), -35.8%.

Turning to `CCCNC(=O)c1nn(CC)cc1NC(=O)c1c(C)nn(C)c1C`, the INHIBITION came to -4.56%. Under `O=C(c1ccc2[nH]nnc2c1)N1C[C@H](O)[C@]2(CCCO2)C1` stands 4.41%.

On to `CN(C)S(=O)(=O)N1C[C@H]2CCC[C@@]2(COCc2ccccn2)C1`, for which the INHIBITION is 31.9%. Under `CC(=O)N1CCOCC2(CCN(Cc3ccc(C)s3)CC2)C1` stands 20.2%. Next, `CSCCC(Nc1nc(C)cc(C)n1)C(=O)NC1CC1` (configuration not stated): -15.4%; `CC(=O)Nc1nc(C2CCN(C(=O)c3cncs3)CC2)cs1`: 48.6%.

As to `CCc1ncnc(N2CCCC(c3cc(C(N)=O)[nH]n3)C2)c1F` (configuration not stated), the INHIBITION is listed as -24%. Under `CCC(O)CN1CCN(C(=O)C2(c3ccc(C)c(OC)c3)CC2)CC1` (configuration not stated) stands -6.34%; under `CNC(=O)CC1CC2(CCN(S(C)(=O)=O)CC2)c2ccccc21` (configuration not stated), 6.66%.
